PMC6212790, “How bacterial xenogeneic silencer rok distinguishes foreign from self DNA in its resident genome”
Whole data set: some 33,000 sequences, median “e-score” near -0.038, cut for the highest 2% near 0.33. This excerpt belongs to a sample that is enriched for the highest values.

molecular target: T1, GST-Rok-C97-191 (Bacillus subtilis subsp. subtilis str. …, UniProt O34857 97-191); test: protein binding microarray; Rok is a gene silencer of Bacillus subtilis; high values mean tight binding; conditions: protein: recombinant; tags: GST (pTH5325, pDEST15-Magic modified); dsDNA, one strand shown
T1 sequence: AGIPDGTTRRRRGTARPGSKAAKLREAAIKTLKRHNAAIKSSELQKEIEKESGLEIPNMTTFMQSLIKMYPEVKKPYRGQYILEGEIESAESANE
Method in brief: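 Every oligonucleotide joins a 25-mer constant primer to a 35-mer variable part drawn from a de Bruijn sequence of order 10, so each non-palindromic 8-mer appears at least 32 times and each palindromic 8-mer 16 times. The preference for every 8-mer is reported as a unitless, rank-based enrichment score (E-score). This score spans 0.5 for the most favored 8-mer to −0.5 for the most disfavored.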

| Sequence | binding signal [E-score] |
| --- | --- |
| GATACTAC | 0.313 |
| AATATACG | 0.225 |
| ACTACTCA | 0.265 |
| CTGCTCCA | -0.00585 |
| AAGTTAAG | -0.104 |
| ATGTAGAA | 0.38 |
| GATATGTA | 0.303 |
| AGCATAAG | -0.133 |
| GTATTGTA | 0.212 |
| AACTAATA | 0.288 |
| CTGTAATC | 0.13 |
| AACAGCGT | -0.0978 |
| CAGGCGCC | -0.149 |
| AACCCACT | 0.0905 |
| TAGATACA | 0.329 |
| ATACAGTA | 0.385 |
| ATAGTAAC | 0.28 |
| AGGCACAT | -0.0618 |
| AAGAAGTG | 0.201 |
| TATAAAAA | 0.244 |
| AGTAATAC | 0.274 |
| TCTGGGAA | 0.0446 |
| ACAATTTG | 0.104 |
| TATATATA | 0.454 |
| AAGATATC | 0.2 |

| Sequence | binding signal [E-score] |
| --- | --- |
| GATAGACC | 0.022 |
| CTTCAGAC | -0.188 |
| GTTTCTAA | -0.0431 |
| CCAGTGAC | -0.156 |
| CCTAGTAC | 0.0475 |
| AGTAGTAC | 0.356 |
| AATACAGG | -0.0587 |
| ATGTATAG | 0.264 |
| CCAATATA | 0.323 |
| AAATAGAA | 0.36 |
| CTCTATAC | 0.143 |
| AGTACAAT | 0.269 |
| GGAAACAA | 0.0324 |
| CTAATTAG | 0.362 |
| CCAGGTCA | -0.0861 |
| ACAGATAC | 0.252 |
| TAGTAGCA | 0.316 |
| GGTAGTAC | 0.268 |
| ATTTTCCG | 0.329 |
| AACTGAAC | 0.106 |
| CGGCTAAC | 0.00729 |
| ATATATAC | 0.367 |
| CATTTACA | 0.277 |
| ATTTTGAC | 0.235 |
| GGAAAACA | -0.00212 |

| Sequence | binding signal [E-score] |
| --- | --- |
| ACTTAAGA | -0.12 |
| AACTACTT | 0.392 |
| ACCTCTCG | 0.00338 |
| GTGCAAAA | 0.0465 |
| CAGGCGAC | -0.00727 |
| ACTCGTTA | 0.225 |
| ACTATCGA | 0.348 |
| CTACTACA | 0.366 |
| CAGAAACG | -0.0943 |
| CCTAGAAA | 0.16 |
| GTAGTTTA | 0.423 |
| CTTTTATA | 0.236 |
| GGCTTCTA | 0.11 |
| CTACATAC | 0.274 |
| AGCAGTCA | 0.0635 |
| GGTTCCGA | 0.0637 |
| CTAGTTAC | 0.38 |
| ACTAATAT | 0.342 |
| CACTATAA | 0.155 |
| ACTAGAGA | 0.118 |
| TATATAGA | 0.397 |
| ACACCTGC | -0.197 |
| AACAACAA | 0.1 |
| GGCATTCA | -0.0675 |
| TGCCGAAA | -0.0675 |

| Sequence | binding signal [E-score] |
| --- | --- |
| AAGTCTAA | -0.0843 |
| ATAGTTTC | 0.292 |
| AACAAGTT | 0.0415 |
| AGAACTAA | 0.259 |
| CCAGGCCG | -0.0324 |
| AAATAGCG | 0.13 |
| CTAAAGTC | 0.0658 |
| ATGTACCA | 0.335 |
| GGATTCTA | 0.293 |
| AACTACGT | 0.338 |
| GTAGTACA | 0.272 |
| AGTATACA | 0.178 |
| ACGGGAGA | -0.12 |
| ATTGGGGA | -0.0754 |
| CAGGAATG | -0.083 |
| AGCGCTCA | 0.00935 |
| GAGTTTCA | -0.0326 |
| ATATAGTC | 0.225 |
| ACTATAGG | 0.148 |
| GACAGACA | -0.102 |
| CATATGTC | 0.00539 |
| AAGTAGAG | 0.0923 |
| ATTCTACG | 0.179 |
| AAATATAA | 0.269 |
| ACTAAATA | 0.354 |

| Sequence | binding signal [E-score] |
| --- | --- |
| CACATGTA | 0.162 |
| CCTCTTAA | -0.103 |
| AAATACAC | 0.25 |
| ATCAACCA | -0.0125 |
| CGAGTTTC | 0.049 |
| ACTAGAAA | 0.4 |
| AAGTAGTG | 0.211 |
| AATTCTAC | 0.421 |
| ACACTACC | -0.0628 |
| GGCAAGAA | -0.058 |
| AGGGACCC | -0.173 |
| CAACTAGA | 0.255 |
| CCAAACGG | -0.0693 |
| CCGTAGAA | 0.289 |
| AACTACAG | 0.327 |
| GGGTAGAC | -0.0486 |
| AATGTATC | 0.187 |
| CTAGATCA | 0.199 |
| ATTTACTA | 0.439 |
| GTGGTAAA | 0.21 |
| GCAGGGGA | -0.184 |
| AACTAGTT | 0.439 |
| AGTAAAGA | 0.0717 |
| ACCAGTAG | 0.259 |
| ACCTTGCT | -0.156 |

| Sequence | binding signal [E-score] |
| --- | --- |
| ACATATGG | 0.132 |
| ATGTAGTG | 0.163 |
| AATTACTA | 0.43 |
| AGAGACTG | 0.0621 |
| ATGATATG | 0.226 |
| AGTCTACA | 0.0463 |
| GCTTGAAC | -0.0848 |
| CTCGAAAC | 0.104 |
| ATCTACCG | 0.394 |
| TATTAATA | 0.352 |
| AAAGTAGG | 0.262 |
| CTTAAAGA | -0.126 |
| TACCATAA | 0.354 |
| AACCCCTG | -0.151 |
| TACTTGCA | 0.167 |
| AATAGTAG | 0.475 |
| GTCTACTA | 0.29 |
| GACTTATA | 0.279 |
| AGATAGAG | 0.128 |
| AAATAGCC | 0.0812 |
| ATAACTAG | 0.232 |
| AAGAATCT | 0.0962 |
| CGTACTTA | 0.23 |
| AAATACTG | 0.283 |
| GTTCAGCA | 0.0486 |

| Sequence | binding signal [E-score] |
| --- | --- |
| GTTCCTGA | -0.0326 |
| ACTACTAC | 0.419 |
| TAGTAATA | 0.403 |
| TAGTCAAA | 0.158 |
| CGGATACC | 0.0204 |
| AAAATCTA | 0.339 |
| GGTACAAA | 0.216 |
| ATAACTAA | 0.249 |
| CATAGTGC | -0.076 |
| CACTACAC | 0.0572 |
| AGAATGCG | 0.105 |
| ATTTCGCG | 0.158 |
| ATTATCTA | 0.385 |
| CATTCTAA | 0.12 |
| AATAGCGC | 0.114 |
| ATTAGTTA | 0.336 |
| ATATACCA | 0.344 |
| GCATAACC | 0.0668 |
| CCGCCTAG | -0.149 |
| CAATTGTG | 0.0188 |
| GATATGGA | 0.0314 |
| CACCTATA | 0.223 |
